# PubChem BioAssay AID1076 (NMMLSC, 2008)
# Active and inactive are the calls of the source.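 How the source made its calls: active means cell event count below 40, meaning activity score above 60 where score is 100 minus count; inactive means the rest.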
# Assay: LNCaP cell loss by flow event count, confirmation, cytotoxicity control for prostate differentiation activator project, single point (AID 1076);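 further: counts scatter-gated live cells after medium removal discards detached dead cells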
# Conditions: flow cytometry event count, 4 d, stronger effect = lower value
SMILES,cell event count (at 100 µM),"cell event count (event count, at 10 µM)"
Cc1cccc(-c2nsc(SCC(=O)Nc3nccs3)n2)c1,144 (inactive),169
COc1ccc(Cc2n[nH]c(=O)c3ccccc23)cc1OC,207 (inactive),111
COc1ccc(N2CCN(CCCNC(=O)CC3Oc4ccc(C)cc4NC3=O)CC2)cc1 (centres undefined),290 (inactive),140
COc1ccc(/C=N/c2nc3ccccc3n2C)cc1OC,90 (inactive),35.5
O=C(c1ccc(COCC(F)(F)F)o1)N1CCCCCC1,118 (inactive),104
COc1ccc(CCNC(=O)C2CCN(Cc3nc(-c4ccccc4F)oc3C)CC2)cc1OC,524 (inactive),478
CCOc1ccc(OCC)c(NC(=O)C2CCCN(S(=O)(=O)c3c(C)noc3C)C2)c1 (centres undefined),187 (inactive),260
Cc1cc(C)n2nnnc2c1C#N,257 (inactive),172
O=C(Cn1cc2c(n1)CCCC2)NCCCN1CCN(c2ccccc2F)CC1,94 (inactive),102
Cc1oc(-c2ccc(Cl)cc2)nc1CN1CCCC(C(=O)NCc2ccco2)C1 (centres undefined),27 (inactive),248
Cc1ccccc1Cn1cnc2c(cnn2C(C)(C)C)c1=O,13 (inactive),85
O=C(NCCCN1CCOCC1)c1cc2c(s1)CSC2,191 (inactive),52.5
CCOc1nc(-c2ccccc2O)nc2ccccc12,252 (inactive),250
COc1ccc(-c2cc(-c3ccc(F)cc3)nc(N3CCN(C)CC3)n2)cc1,3 (inactive),118
O=C(Cn1ccc2ccccc2c1=O)NCCC(=O)N1CCN(c2cccc(C(F)(F)F)c2)CC1,232 (inactive),258
Cc1cc(N2CCN(C)CC2)nc2ccc(NC(=O)c3ccc4c(c3)OCO4)cc12,57 (inactive),278
Cc1oc(-c2ccc(Cl)cc2)nc1CN1CCC(C(=O)N2CCc3ccccc3C2)CC1,18 (inactive),320
COc1ccc(N2CCN(CCCNC(=O)c3cc4sccc4n3C)CC2)cc1,161 (inactive),251
CCOC(=O)N1CCC(NC(=O)c2cc3c(-c4ccccc4F)nn(C)c3s2)CC1,60 (inactive),148
COc1ccc2cc3cc(C(=O)Nc4ccccc4N4CCN(C)CC4)oc3nc2c1,41 (inactive),334
CCOC(=O)c1c(NCc2ccc3c(c2)OCO3)c2ccccc2[nH]c1=O,39 (inactive),357
Cc1cc(=O)n2nc(N3CCCC(C(=O)NCCCN4CCc5ccccc5C4)C3)sc2n1 (centres undefined),259 (inactive),146
CCOc1ccc(-n2cc(C(=O)N3CCC(C)CC3)c3cc(OC)c(OC)cc3c2=O)cc1,202 (inactive),251
O=C(CN1CCC(n2nnc3cc(F)ccc32)CC1)Nc1ccc2c(c1)CCC2,210 (inactive),466

SMILES,cell event count (at 100 µM),"cell event count (event count, at 10 µM)"
COc1ccc(-c2ccc(-c3nnn(CC(C)=O)n3)cc2)cc1,145 (inactive),116
CCOC(=O)N1CCN(C(=O)CCc2c(C)nc3c(c(C)nn3-c3ccc(C)c(C)c3)c2C)CC1,5 (inactive),222
Cc1ccccc1OCc1nc(-c2ccc(NC(=O)c3ccc4c(c3)OCO4)cc2)no1,31 (inactive),154
N=c1n(CCN2CCCCC2)c2ccccc2n1CC(O)COc1ccccc1 (centres undefined),20 (inactive),178
CC1(C)CC(=O)c2cc(OCC(=O)NCCCN3CCN(c4ccccc4F)CC3)ccc2O1,11 (inactive),141
CCCc1cc(-c2n[nH]c(C)c2-c2ccc(C(=O)OCC)o2)c(O)cc1O,7 (active),71
CCc1ccc(-c2nc(CN3CCCC(C(=O)NCCc4ccc(OC)c(OC)c4)C3)c(C)o2)cc1 (centres undefined),8 (inactive),144
CCc1ccc(NC(=O)NCCN2CCc3ccccc3C2)cc1,6 (inactive),112
Cc1ccccc1-c1nc(CN2CCC(C(=O)NCc3ccco3)CC2)c(C)o1,158 (inactive),296
CCCc1ccc(Oc2cn[nH]c2-c2ccc(O)c(C)c2O)cc1,5 (inactive),106
O=C(NCCc1c[nH]c2ccccc12)C(F)(F)C(F)F,111 (inactive),118
COc1ccc2c(c1OC)C(=O)N(C(C)C(=O)O)C2=O (centres undefined),56 (inactive),53.5
CCCS(=O)(=O)N1CCCC(C(=O)NCCCN2CCN(c3ccccc3F)CC2)C1 (centres undefined),110 (inactive),168
CCN(CC)CCNC(=O)c1nn(-c2ccc(C)cc2)c(=O)c2c1c1ccccc1n2C,18 (inactive),136
CCOc1ccc2ccccc2c1C(=O)N1CCN(c2ccccc2)CC1,19 (inactive),79.5
O=C(NCC(c1cccnc1)N1CCOCC1)c1cccc(Cl)c1 (centres undefined),175 (inactive),94.5
COc1ccc(CN2C(=O)C(O)(CC(=O)c3c(C)n[nH]c3C)c3ccccc32)cc1OC (centres undefined),284 (inactive),248
Cc1cc(NC(=O)CSc2nnc(C3CC3)n2C)no1,198 (inactive),100
Cc1ccc(C(=O)/C=C/Nc2cccc(O)c2)cc1,17 (inactive),74
COCCNC(=O)CC(NS(=O)(=O)c1ccc(NC(C)=O)cc1)C(C)C (centres undefined),79 (inactive),62
CCOC(=O)c1c(-c2ccc(C)o2)csc1NC(=O)CN1CCN(CC)CC1,27 (inactive),170
Cc1ccccc1-c1nc(CN2CCC(C(=O)N3CCC(C(N)=O)CC3)CC2)c(C)o1,150 (inactive),83.5
CCCOc1ccccc1C1CC(=O)Nc2cc3c(cc21)OCO3 (centres undefined),6 (active),56
